# High-throughput results from PubChem.
# An excerpt weighted towards active compounds, which were near 0.9% of everything screened.
# Six1-Eya2 blk: Six1/Eya2 interaction inhibition; Q15475+O00167; AlphaScreen GST-Six1/His-Eya2 binding, biochemical; hits give low values; activity change, % (no concentration beside the values); actives 0.56% (n = 360,000); in the data active = activity change below about -65%; inconclusive = mostly about -30% to -63%
#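 GST-Six1 + His-Eya2 (5X stock: 250/500 nM); Tris pH 8.0, 300 mM NaCl, 0.05% BSA, 0.02% Tween 20; GSH donor/Ni acceptor beads; 1 h 37 °C dark; AlphaScreen readout.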
# B2AR arrestin: beta2AR (human) beta-arrestin recruitment activity; beta-arrestin recruitment to beta2AR, cell-based reporter; Potency, µM (doses to about 46.1 µM), inactives show top-dose activation, usual class: activators; actives 0.02% (n = 330,000); AID 492947;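 note: potency is the fitted concentration of half-maximal effect; 0% = DMSO controls and full agonism = EC100 isoproterenol or metaproterenol; nearly all actives have a fitted effect of over 65% in size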
# CtBP-E1A inh: blocks the CtBP interaction with E1A; AlphaScreen GST-E1A/His-CtBP binding, 1536-well; hits give low values; activity change, % (no concentration beside the values); actives 0.49% (n = 340,000); in the data active = activity change below about -65%; inconclusive = mostly about -30% to -63%
#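 Protein mix (5X: 125 nM each GST-E1A, His-CtBP) was incubated with pinned compound 2 h at 37 deg C in dark, in 50 mM Tris pH 8.0 buffer with 300 mM NaCl. Glutathione donor and nickel acceptor beads followed; AlphaScreen signal read after 1 h.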
# Eya2 inh: blocks the phosphatase activity of human Eya2 | recombinant Eya2, OMFP fluorescence dephosphorylation (OMFP is methylfluorescein phosphate) | Potency, µM (series often up to 76.9 µM), for the others: top-dose activity, negative = inhibition, most hits filed as inhibitors | actives 0.006% (n = 330,000); note: potency is the fitted concentration of half-maximal effect
# Target sequence (O00167 whole entry, looked up): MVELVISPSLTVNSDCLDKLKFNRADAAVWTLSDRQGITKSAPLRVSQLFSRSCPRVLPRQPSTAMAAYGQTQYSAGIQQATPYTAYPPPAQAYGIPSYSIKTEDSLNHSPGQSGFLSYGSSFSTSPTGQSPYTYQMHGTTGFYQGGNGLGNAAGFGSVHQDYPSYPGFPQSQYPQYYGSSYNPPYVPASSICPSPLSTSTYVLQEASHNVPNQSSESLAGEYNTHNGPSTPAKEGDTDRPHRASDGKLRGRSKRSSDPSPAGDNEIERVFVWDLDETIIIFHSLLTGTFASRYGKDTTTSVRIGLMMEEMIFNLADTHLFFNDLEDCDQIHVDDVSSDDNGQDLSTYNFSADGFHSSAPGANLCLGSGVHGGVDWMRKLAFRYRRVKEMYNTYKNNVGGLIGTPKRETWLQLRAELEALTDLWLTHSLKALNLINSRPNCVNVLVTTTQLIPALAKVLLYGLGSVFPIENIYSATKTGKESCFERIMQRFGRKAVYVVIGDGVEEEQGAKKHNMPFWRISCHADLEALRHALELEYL
#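 Eya2 (0.2 uM) preincubated 10 min at ambient with compound, then OMFP substrate added at 50 uM; 10 min reaction in 50 mM HEPES pH 7.5, 50 mM NaCl, 5 uM MgCl2, 0.05% BSA, 1 mM DTT. Fluorescence read at Ex 485/Em 525 nm.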
# L3MBTL1 inh: L3MBTL1 (human) inhibition; actives 0.66% (n = 230,000); AID 485360; Potency, µM (highest dose often 57.1 µM), without a hit: at the highest dose activity, negative = inhibition, hits mostly inhibitors; AlphaScreen L3MBTL1–H3K9me1 peptide binding; Q9Y468; note: potency is the fitted concentration of half-maximal effect; nearly all actives have a fitted effect of over 60% in size
#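 AlphaScreen assay: L3MBTL1 (50 nM final) was preincubated 30 min at room temperature with biotinylated H3(1-15)K9me1 peptide (75 nM final), then 30 min with library compounds; streptavidin donor and nickel chelate acceptor beads (10 ug/mL final) added, 30 min dark.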
# Active calls of the source: *; ? = inconclusive; nt = not tested or not shown; [ ] = another dose, or the depositor's remark. Unless noted, calls come from the whole dose curve; as a rule, active = well fitted curve in the direction sought with a large enough effect; inconclusive = small, poorly fitted or top-dose-only effect, or another doubt; inactive = no such curve, though single readings can be large; an effect the other way counts as inactive or inconclusive. Unless noted, % is set by controls: 0 for no effect and ±100 for the full control effect.
SMILES,Six1-Eya2 blk,B2AR arrestin,CtBP-E1A inh,Eya2 inh,L3MBTL1 inh
C/C=C(\C)C(=O)NCCN1C2=NC[C@H](C(C)C)N2C[C@@H]1Cc1ccc(OC)cc1,-72*,0%,-70*,6%,15%
Cc1ccnc2c1ccc1ccccc12,1,0%,2,0%,nt
COc1cc(/C=C/C(=O)Nc2ccc3nc4n(c(=O)c3c2)CCCC4)cc(OC)c1OC,-85*,0%,?,-5%,nt
Cc1cccc(OCC(=O)NCC(=O)N/N=C/c2ccccc2)c1,-2,0%,3,-7%,nt
O=C(CNC(=O)c1ccccc1F)N/N=C/c1cc(Br)ccc1OC(=O)/C=C/c1ccco1,-90*,0%,-92*,1%,?
O=C(CCCCCN1CCN(c2ccccc2-c2ccccc2)CC1)NC1CCCc2ccccc21 (stereo unspecified),nt,nt,nt,-18%,nt
O=C(O)COc1ccccc1/C=C1\SC(=S)N(/N=C/c2ccccc2O)C1=O,-29,0%,?,2%,-15%
CCc1cc(=O)oc2cc(C)c(CN3CCCCC3)c(O)c12,-29,0%,11,-3%,13µM*
CC(C)c1ccc(NC(=O)COC(=O)C2CC3C=CC2C3)cc1 (stereo unspecified),24,0%,nt,-14%,9%
CC(C)ON([C@@H](C(=O)NO)C(C)C)S(=O)(=O)c1ccc(-c2ccccc2)cc1,nt,nt,nt,0%,nt
O=S(=O)(Nc1cccc(-c2cn3cccnc3n2)c1)c1ccc(F)cc1,-67*,-1%,-1,2%,2%
COc1ccc2oc(C(=O)Nc3nc(-c4ccccn4)cs3)c(C)c2c1,?,0%,-1,2%,25µM*
COc1ccc(S(=O)(=O)N(CCc2ccccc2)CC(=O)N/N=C/c2ccc3c(c2)OCO3)cc1,1,0%,-11,2%,-9%
O=c1c2ccccc2nc(N/N=C/c2c(O)ccc3ccccc23)n1O,-90*,-1%,-94*,-3%,?
CCCCCNC(=O)c1nc(-c2c(F)cccc2F)oc1-c1ccccc1,16,nt,10,nt,nt
Nc1nc2c(nc(Br)n2C2OC3COP(=O)(O)O[C@@H]3C2O)c(=O)[nH]1 (stereo partly specified),nt,nt,nt,2%,nt
Cc1c(/C=N/NC(=O)c2ccc(O)cc2)c2ccccn2c1C(=O)c1ccc(F)cc1,-70*,2%,-78*,0%,0%
Cc1ncc(N=Nc2ccccc2Cl)c(-c2ccccc2)n1,-69*,0%,-66*,7%,?
COc1cc(C(=O)N/N=C/c2cc([N+](=O)[O-])cs2)cc(OC)c1OC,?,1%,-72*,-14%,0%
COc1ccccc1NC(=O)CCC(=O)Nc1cc(OC)c(NC(=O)c2cccs2)cc1OC,-95*,0%,-93*,-6%,nt
O=C(O)c1ccc(N=Nc2c(O)ccc3ncccc23)cc1,-94*,0%,nt,?,nt
Cc1ccc(NS(=O)(=O)c2cc([N+](=O)[O-])ccc2NNC(=S)Nc2cccc(Cl)c2)c(C)c1,?,-1%,?,-15%,25µM*
O=C(N/N=C/C(Br)=C\c1ccccc1)c1n[nH]c2c1CCC2,-21,?,-87*,-8%,nt
CN(C)c1ccc(C(=O)OCC(=O)Nc2ccc(N3CCOCC3)cc2)cc1,-17,0%,nt,-30%,0%
O=C(CNC(=O)c1ccccc1Br)N/N=C\c1cc([N+](=O)[O-])cc(Br)c1O,?,0%,-73*,4%,nt
SMILES,Six1-Eya2 blk,B2AR arrestin,CtBP-E1A inh,Eya2 inh,L3MBTL1 inh
NC(=O)NC(CC(=O)NNC(=O)c1ccccn1)c1ccccc1Cl (stereo unspecified),-65*,0%,-79*,-3%,-1%
O=C(N/N=C/c1cccc([N+](=O)[O-])c1)C1COc2ccccc2O1 (stereo unspecified),18,0%,nt,5%,nt
CS(=O)CC(O)(c1ccc(F)cc1)C1CC1 (stereo unspecified),-7,nt,-1,nt,nt
Oc1ccccc1C1CCCCC1c1ccccc1 (stereo unspecified),-2,0%,9,-3%,nt
COc1ccc(Cl)cc1NC(=O)CSc1nnc(C2CC2)n1C,14,0%,20,-12%,nt
O=C(N/N=C/c1sc(=O)[nH]c1-[n+]1ccccc1)c1ccccc1[O-],-5,0%,-8,10%,39%
CN(C)c1ccc(/C=C2\CCC/C(=C\c3ccccc3)C2=O)cc1,-12,0%,-10,2%,-4%
COc1ccc2cc([S+]([O-])Cc3ncc(C)c(OC)c3C)nc2c1,nt,nt,nt,16%,nt
CN(CC(=O)Nc1cccc(F)c1)C(=O)c1ccccc1OCC(=O)Nc1cccc(C(F)(F)F)c1,6,4%,6,6%,7%
O=C(N/N=C/c1cccc(O)c1)c1ccc(NC(=O)C2CCCCC2)cc1,-3,1%,-8,-7%,nt
CC(=NNC(=S)N1CCCCC1)c1ccccn1,-87*,nt,-16,nt,nt
Cc1ccc(NC(=S)c2nc3ccccc3[nH]2)cc1,-81*,0%,-72*,-21%,?
O=c1[nH]nc(N=Nc2c(O)[nH]c3ccc(F)cc23)c(=O)[nH]1,-80*,nt,-71*,nt,nt
O=C(/C=C/c1ccc([N+](=O)[O-])cc1)OCC(=O)N1CCCC1,1,0%,-68*,5%,8%
O=C(NC(=S)NNC(=O)c1cnccn1)c1ccc(F)cc1,-92*,1%,nt,-1%,nt
Cc1ccnc2c(N3C(=O)C4C5c6ccccc6C(c6ccccc65)C4C3=O)cccc12 (stereo unspecified),-20,4%,-8,14%,?
CCN1C(=O)C(=Cc2cccc(OC)c2Oc2ccc([N+](=O)[O-])cc2[N+](=O)[O-])SC1=S,-27,0%,-14,-18%,nt
S=c1[nH]nc(-c2ccccn2)n1/N=C/c1ccc(Cl)cc1,-75*,1%,?,2%,16µM*
Cc1ccccc1NC(=O)CSc1n[nH]c(-c2ccccn2)n1,-92*,0%,-94*,2%,nt
CCC1(O)CC2CN(CCc3c([nH]c4ccccc34)[C@@](C(=O)OC)(c3cc4c(cc3OC)N(C)C3[C@]45CCN4CC=C[C@@](CC)([C@@H](OC(C)=O)[C@]3(O)C(=O)OC)[C@H]45)C2)C1 (stereo partly specified),nt,nt,nt,5%,nt
O=C(Oc1cccc2cccnc12)c1cccc([N+](=O)[O-])c1,-69*,10%,-75*,-10%,?
O=C(N/N=C/C=C\c1ccccc1)c1cnccn1,-4,0%,5,6%,-1%
CCN1C(=O)C(CC(=O)NCCc2ccccc2)N(NC(=O)c2ccc(Br)cc2)C1=S (stereo unspecified),0,nt,-1,nt,nt
Cc1ccc(S(=O)(=O)NCCC(=O)OCC(=O)N2CCCC2=O)cc1C,3,0%,5,-3%,-10%
COc1cccc(Nc2nc(-c3sc(C)nc3C)cs2)c1,-13,-1%,nt,-19%,-4%
O=C1Cn2nnc(-c3ccccc3)c2C2c3ccccc3CCN12 (stereo unspecified),6,nt,2,nt,nt
O=C(NCc1ccco1)C1CC2CCC1C2 (stereo unspecified),-70*,0%,?,-8%,nt
CCc1cc(=O)oc2cc(C)c(CN3CCCC3)c(O)c12,?,0%,-7,0%,4µM*
